Assay outcomes: PubChem, National Center for Advancing Translational Sciences (NCATS)
KDM5B inh = inhibitors of human KDM5B histone demethylase | hit rate 2.6% among 220,000 | AID 1347165 | Q9UGL1 | KDM5B demethylase, FDH-coupled NADH fluorescence (FDH is formaldehyde dehydrogenase) | Potency, µM (series often up to 57.7 µM), hits mostly inhibitors; also: potency is read from the fitted curve at half-maximal effect; 0% is about no effect; nearly all actives have a fitted effect of over 70% in size
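Here, H3K4me3 peptide (12.5 µM in substrate mix) is demethylated by KDM5BΔAP, 200 nM final, after 10 min compound exposure. Formaldehyde product is coupled through FDH (0.25 U/mL in mix) to NADH fluorescence; 30-min ΔRFU feeds dose-response curves.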
IP6K1 inh = blocks human inositol hexakisphosphate kinase 1; IP6K1 kinase, ADP-Glo luminescence, 2 h; hits give low values; activity change, % (series mostly up to about 58 µM); hit rate 0.81% among 140,000; AID 1645851; in the data active = activity change below about -25%; also: % is scaled to controls: 0 for no effect and ±100 for the full control effect
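ADP-Glo luminescence measures ADP made by human IP6K1 during a 2 h RT reaction with ATP/IP6 (mix at 1.3 mM/130 uM); top library doses 57.5 and 19.1 uM final.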
SNCA expr inh = inhibitors of alpha-synuclein (SNCA) gene expression. HEK-293 SNCA-luciferase knock-in, luminescence, 24 h. Potency, µM (doses to about 57.2 µM), for the others: top-dose activity change, negative = inhibition, actives largely listed as inhibitors. hit rate 0.17% among 140,000. AID 1671194;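 also: potency is read from the fitted curve at half-maximal effect; plate controls were DMSO cells for no effect and cell-free wells for full effect; nearly all actives have a fitted effect of over 45% in size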
HEK293 viab = reduces viability of HEK-293 SNCA reporter cells. HEK-293-SNCA-luc viability, GF-AFC fluorescence, 24 h. Potency, µM (titrated, usually from 57.1 µM), inactives show at the top dose activity change, negative = cytotoxicity, most hits filed as cytotoxic. hit rate 0.12% among 150,000. AID 1671193;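 also: potency is read from the fitted curve at half-maximal effect; 0% = DMSO-treated cells and -100% = medium-only wells without cells; nearly all actives have a fitted effect of over 30% in size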
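HEK-293-SNCA-luc cells (1500/well) plated 24 h, then exposed 24 h to a dilution series; GF-AFC added 30 min at 37C, fluorescence 405/540 nm; normalised to medium-only and DMSO wells, Hill fit.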
The depositor's hits bear a star; [ ] = dose if it differs, or a comment. Most compounds without a hit are left out; they make up all but 2.8% or so of the library. Unless noted, calls follow the shape of the dose curve; as a rule, active = well fitted curve in the direction sought with a large enough effect; inconclusive = small, poorly fitted or top-dose-only effect, or another doubt; inactive = no such curve, though single readings can be large; an effect the other way counts as inactive or inconclusive.

Results for COc1cc(-c2onc(C)c2C(=O)NC2Cc3ccccc3C2)cc(OC)c1OC ?
KDM5B inh: 32µM*; IP6K1 inh: 16; SNCA expr inh: 5%; HEK293 viab: -5%

What do the screens show for `CC(C)c1ccc(CNC(=O)c2noc(-c3ccc4c(c3)OCO4)n2)cc1`?
KDM5B inh: 25µM*; IP6K1 inh: -7; SNCA expr inh: 97%; HEK293 viab: 19%

How did COCCNC(=O)c1nc(-c2ccccc2OC)c2cnccn12 do in these assays?
KDM5B inh: 32µM*; IP6K1 inh: 0; SNCA expr inh: 12%[87.6 µM]; HEK293 viab: 21%[87.6 µM]

How did COc1cccc(CNC(=O)c2cc(-c3ccncc3)cn2C)c1 do in these assays?
KDM5B inh: inactive; IP6K1 inh: -6; SNCA expr inh: -25%; HEK293 viab: -6%

How did O=C1CC(c2ccccc2)N(C(=O)CNC(=O)Cn2c(=O)oc3ccccc32)CCCCCN1 (configuration not stated) do in these assays?
KDM5B inh: inactive; IP6K1 inh: 5; SNCA expr inh: 41%; HEK293 viab: -2%

What do the screens show for `COc1ccc(-c2ncc(CN3CCCC4(C3)CN(C)C(=O)O4)cn2)cc1` (configuration not stated)?
KDM5B inh: 14µM*; IP6K1 inh: -11; SNCA expr inh: 8%; HEK293 viab: -6%

How did CC(=O)N1CCC(N2C[C@@H]3C[C@H](C2)c2c(NC(=O)NC4CCCCC4)ccc(=O)n2C3)CC1 do in these assays?
KDM5B inh: inconclusive; IP6K1 inh: 17; SNCA expr inh: 13%; HEK293 viab: -8%

Results for CNc1nc2c(s1)C(c1ccccc1F)CC(=O)N2 (configuration not stated) ?
KDM5B inh: 35µM*; IP6K1 inh: -11; SNCA expr inh: -9%; HEK293 viab: -15%

What do the screens show for `COC(=O)[C@@H]1Cc2c([nH]c3ccccc23)[C@H]2C[C@@H](NCCCn3ccnc3)C[C@@H](c3ccccc3F)N21`?
KDM5B inh: 25µM*; IP6K1 inh: 10; SNCA expr inh: -13%; HEK293 viab: -21%

How did O=C(c1ccsc1)N1CCCC2(C1)Nc1cccnc1NC2=NCc1ccccc1 (configuration not stated) do in these assays?
KDM5B inh: 28µM*; IP6K1 inh: 0; SNCA expr inh: 22%; HEK293 viab: -1%

How did CSc1ccc(-c2cccc(CN3CCC(N[S+](=O)([O-])c4c(C)noc4C)CC3)c2)cc1 do in these assays?
IP6K1 inh: 22

What do the screens show for `Cc1ccc(CNC(=O)C2CCN(C(=O)c3ncn4c3COC(c3ccc(Cl)cc3)C4)CC2)cc1` (configuration not stated)?
KDM5B inh: inactive; IP6K1 inh: 6; SNCA expr inh: 6%; HEK293 viab: 0%

Results for COc1ccc(N2CC(c3noc(-c4ccc(N(C)C)cc4)n3)CC2=O)cc1 (configuration not stated) ?
KDM5B inh: 35µM*; IP6K1 inh: 5; SNCA expr inh: 5%; HEK293 viab: 8%

Results for CN(C)c1ccc(-c2ccnc(N[C@H]3CO[C@H]4[C@@H]3OC[C@@H]4NC(=O)NCc3ccccc3)n2)cc1 ?
KDM5B inh: 28µM*; IP6K1 inh: 16; SNCA expr inh: 9%; HEK293 viab: 7%

What do the screens show for `CC(=O)Nc1ccc(-c2ccc(=O)n3c2[C@@H]2C[C@@H](CN(S(=O)(=O)c4ccccc4)C2)C3)cc1`?
KDM5B inh: inactive; IP6K1 inh: 3; SNCA expr inh: 27%; HEK293 viab: -3%

Results for CC(C)Sc1ncc(Cl)c(C(=O)Nc2ccc(S(=O)(=O)N(C)c3ccccc3)cc2)n1 ?
KDM5B inh: inconclusive; IP6K1 inh: -11; SNCA expr inh: -9%; HEK293 viab: 0%

How did Cn1c(=O)c2c(nc(N3CCN(C(=O)c4ccco4)CC3)n2Cc2ccc(F)cc2)n(C)c1=O do in these assays?
KDM5B inh: inactive

Results for CCOc1ccc(C(C)=O)cc1COc1ccc2c(C)cc(=O)oc2c1 ?
KDM5B inh: inactive

Results for CN(Cc1ccccc1)c1nc2c(c(=O)n(C)c(=O)n2C)n1Cc1c(Cl)cccc1Cl ?
KDM5B inh: inactive

What do the screens show for `COc1ccc2[nH]c3c(c2c1)CCNC31CCN(C(=O)C2CC=CC2)CC1`?
KDM5B inh: 22µM*; IP6K1 inh: -3; SNCA expr inh: 8%; HEK293 viab: -7%[12.5 µM]

Results for COCCn1c(C)nnc1-c1cc(-c2ccnc(C)c2)ccn1 ?
KDM5B inh: inactive; IP6K1 inh: -6; SNCA expr inh: -16%[87.6 µM]; HEK293 viab: 0%[87.6 µM]

Results for COc1cc(C(=O)Nc2cccc(-c3nncn3C)c2)cc(OC)c1C ?
KDM5B inh: inactive

Results for CN1CCOc2c(C(=O)NCCC(N)=O)cc(-c3ccccc3)cc21 ?
KDM5B inh: 35µM*; IP6K1 inh: -10; SNCA expr inh: 8%[87.6 µM]; HEK293 viab: -13%[87.6 µM]

How did O=C1CC2(CCN(Cc3cccnc3)CC2)Oc2ccccc21 do in these assays?
KDM5B inh: 35µM*; IP6K1 inh: 0; SNCA expr inh: 23%[87.6 µM]; HEK293 viab: 3%[87.6 µM]

Results for COc1cc(OC)cc(-c2onc(C)c2C(=O)NCCC(c2ccccc2)c2ccccc2)c1 ?
KDM5B inh: 32µM*; IP6K1 inh: -16; SNCA expr inh: -16%; HEK293 viab: 1%

What do the screens show for `O=C(NCCCN1CCCC1=O)C1CCCC1`?
KDM5B inh: inactive

What do the screens show for `Cc1ccc(NS(=O)(=O)c2ccc3[nH]c4c(c3c2)CCCCCC4)cc1Cl`?
KDM5B inh: inconclusive; IP6K1 inh: 6; SNCA expr inh: -22%; HEK293 viab: 8%

How did Cc1cc(C)cc(NC(=S)N[C@H]2CO[C@H]3[C@@H]2OC[C@@H]3n2nnnc2Oc2cccc(N(C)C)c2)c1 do in these assays?
KDM5B inh: 25µM*; IP6K1 inh: 5; SNCA expr inh: inconclusive; HEK293 viab: -4%

Results for N#Cc1cccc(CN2CCC3(CC2)CN(c2ncccn2)CC3CO)c1 (configuration not stated) ?
KDM5B inh: 28µM*; IP6K1 inh: 18; SNCA expr inh: -6%; HEK293 viab: -6%

What do the screens show for `O=C(Cn1ccn2nc(-c3ccccc3)c(CO)c2c1=O)Nc1ccc(Cl)cc1`?
KDM5B inh: 28µM*; IP6K1 inh: 5; SNCA expr inh: -4%; HEK293 viab: 2%

How did CCCCS(=O)(=O)c1oc(-c2ccc(F)cc2)nc1S(=O)(=O)c1ccccc1 do in these assays?
KDM5B inh: inconclusive; IP6K1 inh: -13; SNCA expr inh: inconclusive; HEK293 viab: 14µM*

How did FC(F)(F)c1ccc2nc([C@H]3CCN(C4CCCCC4)C3)[nH]c2c1 do in these assays?
KDM5B inh: inconclusive; IP6K1 inh: 7; SNCA expr inh: 48%[87.6 µM]; HEK293 viab: -22%[87.6 µM]

How did CCc1noc(-c2cccn3c(CNC(=O)Cc4ccccc4Cl)nnc23)n1 do in these assays?
KDM5B inh: 20µM*; IP6K1 inh: 14; SNCA expr inh: 8%; HEK293 viab: -16%

What do the screens show for `CC(C(=O)NC(=O)NC12CC3CC(CC(C3)C1)C2)n1cnc2c1c(=O)n(C)c(=O)n2C` (configuration not stated)?
KDM5B inh: inactive

Results for CCC(CC)NC(=O)c1ccc2nccn2c1 ?
IP6K1 inh: 29; SNCA expr inh: 6%[87.6 µM]; HEK293 viab: 0%[87.6 µM]
